According to ChEMBL document CHEMBL4513216, “Probing the Open Global Health Chemical Diversity Library for Multistage-Active Starting Points for Next-Generation Antimalarials” (ACS Infect Dis, 2020):
Among all 68,000 compounds or so, about 2,700 (4%) showed an effect of 50% or more. The full list was thinned out, with strong results kept by preference.

tested on: Plasmodium berghei; experiment: Screen against P. berghei liver stage (PbLuc), transformed with Luciferase, at 2uM; format: functional, HepG2; settings: tested at 2 uM

Going from `Cc1n[nH]c(C)c1NC(=O)CN1CCc2c(nc(C3CC3)n2C)C1` to `CC(=O)Nc1cc(C2CC2)nn1-c1nc(C)c(C)c(=O)[nH]1`, the INHIBITION falls from 47.57% to -8.91%.

Compared with `Cc1[nH]ccc1C(=O)N1CCC2(CC1)c1nc[nH]c1CCN2S(C)(=O)=O`, `COCC1CC2(CCN(C(=O)c3oc4ccccc4c3C)CC2)CO1` (stereo unspecified) is higher in INHIBITION: 0.31% for the first, 5.15% for the second.

Compared with `CO[C@H]1CO[C@@]2(CCCN(S(=O)(=O)c3ccccc3)C2)C1`, `CS(=O)(=O)NC[C@@H]1OC[C@H]2CN(C(=O)c3ccccc3)CC[C@H]21` is higher in INHIBITION: -1.81% for the first, 39.18% for the second.

First: Cc1cccnc1CNC(=O)CC1C(=O)NCCN1CC(C)(C)C (stereo unspecified)
Second: COc1ccc2c(OCC(=O)NC(C)(C)C)ccnc2c1
The INHIBITION of the first is lower: -26.52% for the first, -3.8% for the second.

Compared with `Cc1nnc(N2CC[C@H]3C[C@@H](C(=O)NC4CCCC4)O[C@H]3C2)s1`, `Cc1cc(NCc2cc3n(n2)CCCN(C(=O)C2CCC2)C3)ncn1` is higher in INHIBITION: -21.74% for the first, 19.13% for the second.

Going from `Cc1n[nH]c(C)c1CCC(=O)NCC1CCOc2ccccc2C1` (stereo unspecified) to `CNc1nc(C(=O)NCC2CCOc3ccccc3C2)cs1` (stereo unspecified), the INHIBITION rises from 49.02% to 76.82%.

Compared with `Cc1cnc(C(=O)NCC2CCOc3ccccc3C2)cn1` (stereo unspecified), `CNC(=O)c1ccnc(CC2COc3c(cccc3OC)C2)c1` (stereo unspecified) is lower in INHIBITION: 10.05% for the first, -12.13% for the second.

First: Fc1ccc(-c2n[nH]cc2CNCCn2cccn2)cc1
Second: CCOc1ccc(Cl)c(C(=O)NCCC(=O)Nc2ccncc2)n1
The INHIBITION of the first is lower: 11.01% for the first, 39.54% for the second.

Compared with `CC(C)OC(=O)c1ccc(Cl)c(NC(=O)NCCN2CCOCC2)c1`, `O=C(NCCN1CCCC1)Nc1cc(C(=O)N2CCOCC2)ccc1Cl` is lower in INHIBITION: 50.94% for the first, 19.81% for the second.

Compared with `CCSCCNC(=O)Nc1cc(C(=O)N2CCOCC2)ccc1Cl`, `Cn1ccc(C(=O)NCc2ccc(N3CCOCC3)nc2)cc1=O` is higher in INHIBITION: -0.24% for the first, 52.17% for the second.

Going from `CN(CC(=O)NC(C)(C)C)Cc1nc(-c2ccccc2)c[nH]1` to `Cc1nccc(C(=O)NC(CN2CCCC2=O)c2ccccc2)n1` (stereo unspecified), the INHIBITION falls from -20.91% to -45.82%.

Going from `COc1cc(C(=O)N2CCCS2(=O)=O)ccc1C` to `COc1cccn(CC(=O)N2CCCC3(CCCCC3)C2)c1=O`, the INHIBITION rises from 9.9% to 26.14%.

Compared with `COCCN1CCC(CNC(=O)C2(c3cccc(Cl)c3)CC2)C1` (stereo unspecified), `COCCN1CCC(CNC(=O)C2(c3cccc(C)c3)CC2)C1` (stereo unspecified) is lower in INHIBITION: 56.02% for the first, 43.79% for the second.

First: COCCN1CCC(CNC(=O)C2(c3ccc(Br)cc3)CCCC2)C1 (stereo unspecified)
Second: COCCN1CCC(CNC(=O)C2(c3ccccc3)CCC2)C1 (stereo unspecified)
The INHIBITION of the first is higher: 66.2% for the first, -1.02% for the second.

First: COCCN1CCC(CNC(=O)C2(c3cc(C)cc(C)c3)CCC2)C1 (stereo unspecified)
Second: COCCN1CCC(CNC(=O)C2(c3cc(C)cc(C)c3)CC2)CC1
The INHIBITION of the first is lower: -36.13% for the first, 39.72% for the second.

Going from `COCCN1CCC(CNC(=O)C2(c3cccc(C)c3)CC2)CC1` to `COCCN1CCC(CNC(=O)C2(c3ccc(F)cc3)CCC2)CC1`, the INHIBITION rises from 3.9% to 66.2%.

Going from `CCN1CCC(CNC(=O)C2(c3ccc(F)cc3)CC2)C1` (stereo unspecified) to `CCN1CCN(c2ccc(CNC(=O)c3ccc(Cl)o3)cn2)CC1`, the INHIBITION rises from 20.41% to 66.93%.

Compared with `Cc1nc(C(NS(=O)(=O)N(C)C)c2ccccc2F)no1` (stereo unspecified), `Cc1c(F)cccc1CN1CCn2nc(CNC(=O)N(C)C)cc2C1` is higher in INHIBITION: -1.56% for the first, 21.08% for the second.

Going from `CCCNC(=O)Nc1ccn(CCCOC)n1` to `COCCNC(=O)C1CN(Cc2ccncc2)Cc2ccnn2C1` (stereo unspecified), the INHIBITION rises from -27.36% to -15.71%.

Going from `CC(C)CSCCN1CCCN(S(C)(=O)=O)CC1` to `Cc1cc(NCc2cc3n(n2)CCCN(S(C)(=O)=O)C3)ncn1`, the INHIBITION falls from -14.71% to -14.84%.

First: CCn1c(CN(C)C)nnc1C1CCN(Cc2ccc(Cl)cc2F)CC1
Second: CCN(CC)S(=O)(=O)N1CCC(c2nccn2Cc2ccccn2)CC1
The INHIBITION of the first is higher: -12.75% for the first, -28.42% for the second.

Going from `Cc1cccc(C2(O)CCN(C(=O)c3ccccn3)CC2)c1C` to `Cc1[nH]c2cc(C3CCN(C(=O)c4ccccn4)CC3)nn2c(=O)c1C`, the INHIBITION falls from 14.59% to 9.9%.

First: Cc1cnn(CC2CCCN2Cc2cc(C)no2)c1 (stereo unspecified)
Second: Cc1ccccc1C1CCCN1Cc1nc2c(cnn2C)c(=O)[nH]1 (stereo unspecified)
The INHIBITION of the first is higher: -4.43% for the first, -29.69% for the second.

Going from `Cn1ccc(C(=O)NCc2ccc(N3CCCC3)nc2)cc1=O` to `Cn1ccc(C(=O)NCc2ccc(N3CCCCC3)nc2)cc1=O`, the INHIBITION rises from 9.3% to 26.06%.

First: CCN1CCN(c2ccc(CNC(=O)c3cc(C)on3)cn2)CC1
Second: CCN1CCN(c2ccc(CNC(=O)c3cnn(C)c3C)cn2)CC1
The INHIBITION of the first is higher: 23.24% for the first, 21.83% for the second.

First: Cc1ncc(C(=O)NCCNc2ccncc2)s1
Second: COc1ccc2c(OCC(=O)NCC(F)(F)F)ccnc2c1
The INHIBITION of the first is lower: -60.22% for the first, -26.08% for the second.

Going from `CN(C)C(=O)c1ccc(C2CCCN2C(=O)CCC2=NNC(=O)CC2)s1` (stereo unspecified) to `CN(C)C(=O)COc1ccccc1CN1CCCC2(C1)CN(C)C(=O)O2` (stereo unspecified), the INHIBITION falls from -11.64% to -38.26%.

First: O=C(C1CCC1)N1CCCn2nc(CNc3ncccn3)cc2C1
Second: Nc1nccc(NCc2cc3n(n2)CCCN(C(=O)C2CCC2)C3)n1
The INHIBITION of the first is higher: 52.47% for the first, 4.47% for the second.

Going from `Cc1cc(C)nc(NCc2cc3n(n2)CCCN(C(=O)C2CCC2)C3)n1` to `Cc1nccc(NCc2cc3n(n2)CCCN(C(=O)C2CCC2)C3)n1`, the INHIBITION rises from -4.53% to 55.7%.

Compared with `CSc1nccc(NCc2cc3n(n2)CCCN(C(=O)C2CCC2)C3)n1`, `Cc1nccc(NCc2cc3n(n2)CCCN(S(C)(=O)=O)C3)n1` is higher in INHIBITION: -36.65% for the first, 8.89% for the second.

Compared with `CS(=O)(=O)N1CCCn2nc(CNc3ncccn3)cc2C1`, `CC(C)Nc1ncnc2c1CCN(C(=O)Cc1ccccn1)CC2` is lower in INHIBITION: 51.19% for the first, 14.23% for the second.

Going from `CC1=N[C@@]2(CC[C@@H]3CN(Cc4ccc(C)cc4)C[C@@H]32)C(=O)N1CC1CC1` to `Cc1cccc(CN2C[C@@H]3OCCN(c4ccnc(N(C)C)n4)[C@@H]3C2)c1`, the INHIBITION rises from 41.38% to 53.55%.

First: CC1CN(C)CCN1C(=O)c1ccn(-c2ccccc2)n1 (stereo unspecified)
Second: O=C(c1cscn1)N1CC[C@@H]2[C@@H]1CCN2c1ccccn1
The INHIBITION of the first is lower: 23.42% for the first, 36.03% for the second.

Compared with `COc1cccc(OCCCc2cncc(C(N)=O)c2)c1`, `COc1cccc(OCCc2cncc(C(N)=O)c2)c1` is lower in INHIBITION: 61.08% for the first, -18.52% for the second.

Compared with `COc1ccccc1OCCCc1cncc(C(N)=O)c1`, `CCN(CC)C(=O)COc1ccnc2cc(OC)ccc12` is higher in INHIBITION: -69.92% for the first, 50.42% for the second.

Compared with `Nc1ncnc2nc(C3CCN(C(=O)Cc4ccccc4)C3)ccc12` (stereo unspecified), `COc1ccc(CN2CCO[C@H]3[C@H](Oc4ccccn4)CC[C@@H]32)cc1` is higher in INHIBITION: -7.22% for the first, -0.68% for the second.

Compared with `CCc1nc(CC2CN(c3ncnc4sc(C)c(C)c34)CCO2)no1` (stereo unspecified), `Cc1cnc(CN2CCN(c3nc(C)cs3)C(C)C2)cn1` (stereo unspecified) is higher in INHIBITION: -7.81% for the first, 50.3% for the second.

First: Cc1cc(NC(=O)C(C)C)n(-c2nc(C)c(C)c(=O)[nH]2)n1
Second: Cc1nc(-n2nc(C3CC3)cc2NC(=O)C(C)C)[nH]c(=O)c1C
The INHIBITION of the first is lower: 27.11% for the first, 55.52% for the second.

Going from `CC(C)(C#N)CCCS(=O)(=O)c1nccn1-c1cccc(F)c1` to `COc1ccc2c(=O)ccn(CC(=O)O)c2c1`, the INHIBITION falls from 19.33% to 16.54%.

Going from `CCN(CC1CCOC1)C(=O)Nc1ccc(N2CCOCC2)nc1` (stereo unspecified) to `CCN(CC1CCOC1)C(=O)c1cccnc1N1CCOCC1` (stereo unspecified), the INHIBITION rises from -25.45% to 53.03%.

Compared with `CCN(CC1CCOC1)C(=O)c1ccccc1N1CCOCC1` (stereo unspecified), `c1ccc(CO[C@H]2CC[C@H]3[C@H]2OCCN3CCN2CCCCC2)nc1` is higher in INHIBITION: -45.72% for the first, 27.42% for the second.

Compared with `CN(C)c1nccc(N2CCO[C@H]3CN(Cc4ccco4)C[C@H]32)n1`, `CN(C)c1nccc(N2CCO[C@H]3CN(Cc4ccsc4)C[C@H]32)n1` is lower in INHIBITION: 28.14% for the first, -33.63% for the second.

Going from `Cc1ccc(-c2nc(C3CCN(C(=O)c4ccnn4C)CC3)no2)cn1` to `Cc1noc(C2CCN(C(C)c3nc(C(C)(C)C)no3)CC2)n1` (stereo unspecified), the INHIBITION rises from 10.65% to 11.42%.

Compared with `Cc1csc(CN(C)C(=O)Nc2cc(F)cc(N3CCCC3)c2)n1`, `Fc1cccc(Nc2nc(N3CCCC3)nc3c2CNCC3)c1` is higher in INHIBITION: 0.12% for the first, 32.67% for the second.

First: CCN(CC)CCN1CCO[C@H]2[C@@H](OCc3ccccn3)CC[C@@H]21
Second: CCOCCN1CCO[C@H]2[C@H](OCc3ccccn3)CC[C@@H]21
The INHIBITION of the first is lower: -31.4% for the first, 55.07% for the second.

Going from `Cc1cccc(CN2CCO[C@H]3[C@H](Oc4ccccn4)CC[C@@H]32)n1` to `Cc1nc(CN2CCO[C@H]3[C@@H](Oc4ccccn4)CC[C@@H]32)cs1`, the INHIBITION falls from 64.44% to 27.9%.

Compared with `CS(=O)(=O)N1C[C@@H](Oc2ccccn2)[C@H]2OCCC[C@H]21`, `CCS(=O)(=O)N1C[C@@H](Oc2ccccn2)[C@H]2OCCC[C@H]21` is lower in INHIBITION: 50.72% for the first, 13.38% for the second.

First: O=S(=O)(C1CC1)N1C[C@H](Oc2ccccn2)[C@H]2OCCC[C@H]21
Second: Cc1csc(N2CCN(Cc3ccccn3)CC2C)n1 (stereo unspecified)
The INHIBITION of the first is higher: 17.77% for the first, -13.94% for the second.

Compared with `COC(=O)CSc1nnc(CCNC(=O)OC(C)(C)C)o1`, `Cc1nc(CNCC2CNc3ccnn3C2)cs1` (stereo unspecified) is lower in INHIBITION: 25.59% for the first, 0.05% for the second.

Compared with `CC(C1CC1)N(C)C(=O)c1ccc(-n2ncc(C#N)c2N)cc1` (stereo unspecified), `COc1cc(N2C[C@@H]3COC[C@]3(COc3ccc(C#N)cn3)C2)ncn1` is lower in INHIBITION: 26.2% for the first, -15.95% for the second.

`Cc1csc(N2CCN(Cc3cscn3)CC2C)n1` (stereo unspecified) showed an INHIBITION of -7.32%.
